# Assay results: PubChem BioAssay (Tox21)
# Values without a mark were called inactive. Inconclusive results are not listed. A call without a number means that no potency is given here. The source made the active and inactive calls. Unless noted, the call rests on the fitted dose curve; in most records, active means well fitted curve in the direction sought with a large enough effect in the repeat runs; inconclusive means weak or mixed curves; inactive means no such curve, though single readings can be large; an effect the other way counts as inactive or inconclusive.
# Columns and labels:
# [1] = qHTS assay to identify small molecule antagonists of the estrogen receptor alpha (ER-alpha) signaling pathway using the BG1 cell line in the presence of 0.1 nM 17-beta-estradiol - cell viability counter screen (AID 1259241); further: nearly all actives have a fitted effect of over 40% in size
# Procedure, shortened: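 Cells were plated and left 24 hr, compounds in DMSO were pinned in, 17beta-estradiol was added to 0.1 nM final, and after 22 hr CellTiter-Fluor reagent was added for 30 min before fluorescence was read.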
# [2] = qHTS assay to identify small molecule antagonists of the androgen receptor (AR) signaling pathway using the MDA cell line in the presence of 0.5 nM R1881 - cell viability counter screen (AID 1259242); further: nearly all actives have a fitted effect of over 45% in size
# Procedure, shortened: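 Fluorescence from CellTiter-Fluor, which reports protease activity of live cells, was read 30 min after reagent addition to MDA-kb2 cells that had been incubated 16 hr with compound and 0.5 nM R1881.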
# [3] = molecular target: Androgen receptor (Homo sapiens) (UniProt P10275); assay: qHTS assay to identify small molecule antagonists of the androgen receptor (AR) signaling pathway using the MDA cell line in the presence of 0.5 nM R1881 (AID 1259243); further: nearly all actives have a fitted effect of over 50% in size
# Androgen receptor (Homo sapiens), sequence (P10275 whole entry, looked up): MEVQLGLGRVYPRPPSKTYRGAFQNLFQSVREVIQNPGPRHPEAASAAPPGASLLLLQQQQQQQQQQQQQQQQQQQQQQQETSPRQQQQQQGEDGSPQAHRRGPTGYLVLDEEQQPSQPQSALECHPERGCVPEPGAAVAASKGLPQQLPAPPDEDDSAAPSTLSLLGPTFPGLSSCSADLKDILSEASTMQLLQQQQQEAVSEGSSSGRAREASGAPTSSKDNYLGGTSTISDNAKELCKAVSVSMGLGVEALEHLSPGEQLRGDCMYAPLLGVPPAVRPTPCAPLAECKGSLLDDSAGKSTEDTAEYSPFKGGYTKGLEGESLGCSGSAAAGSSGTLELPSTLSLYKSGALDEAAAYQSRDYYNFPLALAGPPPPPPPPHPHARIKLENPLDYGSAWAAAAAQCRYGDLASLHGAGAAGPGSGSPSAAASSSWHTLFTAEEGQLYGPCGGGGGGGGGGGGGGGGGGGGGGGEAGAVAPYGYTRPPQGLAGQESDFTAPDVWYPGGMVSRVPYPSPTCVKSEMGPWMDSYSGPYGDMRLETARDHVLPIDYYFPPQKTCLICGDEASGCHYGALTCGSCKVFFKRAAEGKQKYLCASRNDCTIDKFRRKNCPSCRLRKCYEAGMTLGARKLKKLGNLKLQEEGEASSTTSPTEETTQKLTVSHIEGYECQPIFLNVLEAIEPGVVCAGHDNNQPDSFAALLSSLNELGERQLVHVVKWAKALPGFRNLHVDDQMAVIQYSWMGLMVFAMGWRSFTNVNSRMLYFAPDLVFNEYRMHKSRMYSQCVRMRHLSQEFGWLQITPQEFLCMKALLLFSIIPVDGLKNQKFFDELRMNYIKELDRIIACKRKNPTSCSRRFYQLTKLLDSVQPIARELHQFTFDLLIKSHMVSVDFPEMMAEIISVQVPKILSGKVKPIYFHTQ
# Procedure, shortened: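 Inhibition of R1881 (0.5 nM final) induced reporter signal was measured in human MDA-kb2 cells; note the MMTV promoter also responds to GR. Exposure lasted 16 hr at 37C.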
# [4] = qHTS assay to identify small molecule HDAC inhibitors (AID 1259364); further: top concentration of the series differs between compounds; nearly all actives have a fitted effect of over 45% in size
# Procedure, shortened: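 Endogenous HDAC class I/II activity was measured in wild-type HCT-116 cells by HDAC-Glo luminescence after 2 h compound treatment.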
# [5] = qHTS assay to identify small molecule HDAC inhibitors - cell viability counter screen (AID 1259365); further: series mostly up to about 92 µM; nearly all actives have a fitted effect of over 50% in size
# Procedure, shortened: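 Counter screen in wild-type HCT-116 cells: compounds dissolved in DMSO are pin-transferred onto overnight-plated cells and left 2hr at 37C. ATP-based CellTiter-Glo luminescence then measures viable cells.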
# [6] = qHTS assay to identify small molecule agonists of the sonic hedgehog signaling (Shh) pathway - cell viability counter screen (AID 1259366); further: nearly all actives have a fitted effect of over 50% in size
# Procedure, shortened: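 Cells are plated at 2,000 per well and left 4hr at 37C, 5% CO2 before compound addition. After 23hr of treatment, CellTiter-Fluor reagent is added for 1hr at 37C and fluorescence is measured.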
# [7] = qHTS assay to identify small molecule antagonists of the sonic hedgehog signaling (Shh) pathway - cell viability counter screen (AID 1259367); further: nearly all actives have a fitted effect of over 55% in size
# Procedure, shortened: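 Using CellTiter-Fluor, viability of Gli1-Luc reporter 3T3 cells is read by fluorescence in the wells used for the Shh luciferase assay. Treatment lasts 23 hr with conditioned medium, then reagent 1 hr at 37C.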
# [8] = qHTS assay to identify small molecule agonists of the sonic hedgehog signaling (Shh) pathway (AID 1259368; calls by dose curve;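 further: NIH/3T3-derived 3T3Gli1-Luc cells carrying a stable Gli1-driven firefly luciferase reporter; series mostly up to about 92 µM; nearly all actives have a fitted effect of over 15% in size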)
# Procedure, shortened: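 Luminescent signal was taken as a measure of Gli1-controlled luciferase expression in stably transfected NIH/3T3-derived cells that had been treated for 24 hr with compounds delivered in DMSO.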
# [9] = qHTS assay to identify small molecule antagonists of the sonic hedgehog signaling (Shh) pathway (AID 1259369; calls by dose curve; further: nearly all actives have a fitted effect of over 45% in size; further: potency means the concentration at half of the fitted maximal effect)
# Procedure, shortened: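 Screening used 3T3Gli1-Luc cells at 2,000 per well, compounds delivered in DMSO, and conditioned medium as agonist stimulus; plates incubated 24hr at 37 C and 5% CO2 before a 30min luciferase step.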
# [10] = molecular target: Estrogen receptor beta (Homo sapiens) (UniProt Q92731); assay: qHTS assay to identify small molecule antagonists of the estrogen receptor beta (ER-beta) signaling pathway (AID 1259378; active means well fitted inhibition curve with a large enough effect in the signal ratio in the repeat runs, not every such curve was filed as active; the % refers to the signal ratio)
# Estrogen receptor beta (Homo sapiens), sequence (Q92731 whole entry, looked up, the tested form may be a part): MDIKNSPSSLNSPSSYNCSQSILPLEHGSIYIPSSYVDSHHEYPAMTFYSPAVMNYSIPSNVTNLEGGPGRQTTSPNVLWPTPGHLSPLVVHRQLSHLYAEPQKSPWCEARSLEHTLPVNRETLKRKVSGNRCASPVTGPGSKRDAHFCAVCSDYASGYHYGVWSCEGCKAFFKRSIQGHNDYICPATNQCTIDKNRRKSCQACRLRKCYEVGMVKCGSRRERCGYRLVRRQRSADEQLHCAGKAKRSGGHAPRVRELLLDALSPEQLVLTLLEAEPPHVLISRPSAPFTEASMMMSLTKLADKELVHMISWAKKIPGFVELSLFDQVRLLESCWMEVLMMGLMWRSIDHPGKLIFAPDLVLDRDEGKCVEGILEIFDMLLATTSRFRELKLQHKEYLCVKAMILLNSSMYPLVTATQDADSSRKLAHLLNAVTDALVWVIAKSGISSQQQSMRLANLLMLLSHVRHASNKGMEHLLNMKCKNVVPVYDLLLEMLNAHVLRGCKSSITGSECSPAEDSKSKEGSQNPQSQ
# Procedure, shortened: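 Antagonist mode: compounds added to beta-lactamase reporter HEK293T ER-beta-UAS cells stimulated with E2 (1nM final), 16 hr at 37C. LiveBLAzer B/G FRET substrate, 2 hours room temperature, fluorescence read-out.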
# [11] = qHTS assay to identify small molecule agonists of the androgen receptor (AR) signaling pathway in the presence of an antagonist - cell viability counter screen (AID 1259379);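 further: MDA-kb2 human breast cancer cells carrying an MMTV luciferase reporter; series mostly up to about 92 µM; nearly all actives have a fitted effect of over 25% in size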
# Procedure, shortened: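 In MDA-kb2 cells (human breast carcinoma, MMTV-luciferase), compounds at 15 concentrations plus 3.0uM nilutamide; 16 hr, 37C, 0% CO2; CellTiter-Fluor fluorescence read for viability.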
# [12] = qHTS assay to identify small molecule agonists of the estrogen receptor beta (ER-beta) signaling pathway - cell viability counter screen (AID 1259380); further: nearly all actives have a fitted effect of over 30% in size
# Procedure, shortened: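 Viability of ER-beta-UAS-bla HEK293T cells was determined by CellTiter-Glo luminescence following 16 hr treatment with test compounds at 37C.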
# [13] = molecular target: Androgen receptor (Homo sapiens) (UniProt P10275); assay: qHTS assay to identify small molecule agonists of the androgen receptor (AR) signaling pathway in the presence of an antagonist (AID 1259381; calls by dose curve; further: nearly all actives have a fitted effect of over 15% in size; further: potency means the concentration at half of the fitted maximal effect)
# Procedure, shortened: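 Here, 15-concentration compound series were pin-transferred onto MDA-kb2 MMTV-luciferase cells already dosed with nilutamide (3.0uM final). After 16hr at 37C, ONE-Glo was added and luminescence read 30min later at room temperature.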
# [14] = qHTS assay to identify small molecule antagonists of the estrogen receptor beta (ER-beta) signaling pathway - cell viability counter screen (AID 1259382);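 further: HEK293T cells carrying ER-beta-UAS-bla reporter stimulated with estradiol; series mostly up to about 92 µM; nearly all actives have a fitted effect of over 55% in size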
# Procedure, shortened: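 Tox21 10K library tested in qHTS format on ER-beta-bla HEK293T cells stimulated with 1nM E2; 16 hr treatment at 37C. Same-well CellTiter-Glo luminescence served as the cell viability measure.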
# [15] = qHTS assay to identify small molecule agonists or antagonists of the thyroid stimulating hormone receptor (TSHR) signaling pathway - wild type cell line counter screen (AID 1259384; calls by dose curve)
# Procedure, shortened: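 Counter screen in untransfected Hek293: compounds (15-point titration, triplicate) plus phosphodiesterase inhibitor Ro20-1724 added after 18 h plating; 30 min RT. Intracellular cAMP via competitive d2/cryptate immunoassay, 1 h incubation.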
# [16] = molecular target: Thyrotropin receptor (Homo sapiens) (UniProt P16473); assay: qHTS assay to identify small molecule antagonists of the thyroid stimulating hormone receptor (TSHR) signaling pathway (AID 1259385; calls by dose curve; further: nearly all actives have a fitted effect of over 20% in size)
# Thyrotropin receptor (Homo sapiens), sequence (P16473 whole entry, looked up): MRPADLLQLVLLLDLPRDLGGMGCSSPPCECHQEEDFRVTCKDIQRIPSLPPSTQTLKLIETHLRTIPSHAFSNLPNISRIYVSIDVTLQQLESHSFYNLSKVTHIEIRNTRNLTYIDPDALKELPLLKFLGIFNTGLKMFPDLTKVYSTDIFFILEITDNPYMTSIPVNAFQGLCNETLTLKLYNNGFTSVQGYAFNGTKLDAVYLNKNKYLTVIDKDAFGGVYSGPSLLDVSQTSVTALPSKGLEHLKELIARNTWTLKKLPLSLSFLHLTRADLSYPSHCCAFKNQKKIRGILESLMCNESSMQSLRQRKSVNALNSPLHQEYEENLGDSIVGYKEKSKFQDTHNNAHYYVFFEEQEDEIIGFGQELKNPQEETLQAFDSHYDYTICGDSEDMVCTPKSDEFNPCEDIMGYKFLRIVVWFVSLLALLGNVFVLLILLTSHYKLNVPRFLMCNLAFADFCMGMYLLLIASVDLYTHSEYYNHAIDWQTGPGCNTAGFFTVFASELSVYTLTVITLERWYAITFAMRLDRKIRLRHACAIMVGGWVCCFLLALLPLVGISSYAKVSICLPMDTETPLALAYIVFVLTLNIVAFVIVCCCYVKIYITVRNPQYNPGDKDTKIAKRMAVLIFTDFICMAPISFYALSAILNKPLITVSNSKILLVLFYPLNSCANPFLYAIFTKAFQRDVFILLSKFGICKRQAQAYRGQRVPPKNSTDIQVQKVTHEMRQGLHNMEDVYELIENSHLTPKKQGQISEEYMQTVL
# Procedure, shortened: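 Antagonist mode: compound-treated TSHR-expressing HEK293 cells were stimulated with 1.5 ng/mL TSH (final) in presence of Ro20-1724 for 30 min at RT. HTRF cAMP detection after 1 h; each compound tested at 15 concentrations, triplicate.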
# [17] = molecular target: Estrogen receptor (Homo sapiens) (UniProt P03372); assay: qHTS assay to identify small molecule antagonists of the estrogen receptor alpha (ER-alpha) signaling pathway using the BG1 cell line in the presence of 0.1 nM 17-beta-estradiol (AID 1259244); further: nearly all actives have a fitted effect of over 50% in size
# Estrogen receptor (Homo sapiens), sequence (P03372 whole entry, looked up): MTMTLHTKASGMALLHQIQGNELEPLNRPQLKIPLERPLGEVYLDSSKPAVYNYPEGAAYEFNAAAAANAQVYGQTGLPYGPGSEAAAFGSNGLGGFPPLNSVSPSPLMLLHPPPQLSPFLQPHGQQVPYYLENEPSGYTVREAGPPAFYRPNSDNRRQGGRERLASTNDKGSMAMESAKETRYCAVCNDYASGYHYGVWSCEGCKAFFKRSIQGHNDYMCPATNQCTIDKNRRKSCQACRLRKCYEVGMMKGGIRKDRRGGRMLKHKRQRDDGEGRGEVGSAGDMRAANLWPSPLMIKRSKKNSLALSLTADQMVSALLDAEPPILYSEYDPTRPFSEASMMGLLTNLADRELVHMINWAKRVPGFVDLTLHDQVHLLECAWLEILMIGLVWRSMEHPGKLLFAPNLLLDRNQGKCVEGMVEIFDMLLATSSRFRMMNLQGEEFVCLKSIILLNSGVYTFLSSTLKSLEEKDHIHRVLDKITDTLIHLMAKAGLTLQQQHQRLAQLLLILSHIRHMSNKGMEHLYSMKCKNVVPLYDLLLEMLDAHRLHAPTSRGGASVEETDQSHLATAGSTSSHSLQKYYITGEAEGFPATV
# Procedure, shortened: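 Quantitative high-throughput screen in VM7Luc4E2 cells: compound plus 0.1 nM E2 (final), 22 h, 37C, 5% CO2; ONE-Glo added, 30 min room temperature, luminescence measured.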
# [18] = molecular target: Estrogen receptor (Homo sapiens) (UniProt P03372); assay: qHTS assay to identify small molecule agonists of the estrogen receptor alpha (ER-alpha) signaling pathway in the presence of an antagonist (AID 1259383; calls by dose curve; further: nearly all actives have a fitted effect of over 15% in size; further: potency means the concentration at half of the fitted maximal effect; on activation: top concentration of the series differs between compounds)
# Procedure, shortened: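 In VM7Luc4E2 cells, 4,000 per well, compounds at 15 concentrations were co-incubated 22hr at 37C with 10.0nM final ICI-182,780. Luminescence from the stably transfected 4×ERE-luciferase reporter was recorded 30min after ONE-Glo addition.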
# [19] = qHTS assay to identify small molecule phospholipidosis (PLD) inducers (AID 1259344; active means well fitted curve in the direction sought with a large enough effect; an effect the other way counts as inactive or inconclusive)
# Procedure, shortened: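 Fluorescent phospholipid staining (LipidTOX Red) measured by automated microscopy in fixed HepG2 cells after 24 h treatment; nuclei counterstained with Hoechst 33342; amiodarone as reference inducer.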
# [20] = molecular target: Estrogen receptor beta (Homo sapiens) (UniProt Q92731); assay: qHTS assay to identify small molecule agonists of the estrogen receptor beta (ER-beta) signaling pathway (AID 1259377; active means well fitted activation curve with a large enough effect in the signal ratio in the repeat runs, not every such curve was filed as active; the % refers to the signal ratio)
# Procedure, shortened: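 Agonist mode cell assay in GripTite HEK293T cells expressing an ER-beta fusion that drives beta-lactamase from an Upstream Activator Sequence; 16 hr compound exposure at 37C, then 2 h LiveBLAzer B/G FRET substrate at room temperature, fluorescence read-out.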
SMILES,outcome [1],outcome [2],Potency [3],Potency [4],outcome [5],Potency [6],Potency [7],outcome [8],Potency [9],Potency [10],Potency [11],Potency [12],Potency [13],Potency [14],Potency [15],Potency [16],Potency [17],Potency [18],outcome [19],outcome [20]
c1ccc(N2CCNCC2)cc1,inactive,inactive,inactive,inactive,inactive,inactive,inactive,inactive,inactive,inactive,inactive,inactive,inactive,inactive,inactive,inactive,–,–,–,–
Clc1ccccc1N1CCNCC1,inactive,inactive,inactive,inactive,inactive,inactive,inactive,inactive,–,inactive,inactive,–,inactive,inactive,inactive,inactive,inactive,inactive,–,–
CC1(C)COP(Oc2ccccc2)OC1,inactive,inactive,inactive,inactive,inactive,inactive,inactive,inactive,inactive,–,inactive,inactive,inactive,–,inactive,inactive,–,–,–,–
CCOP(=O)(OCC)OP(=O)(OCC)OCC,inactive,inactive,inactive,inactive,inactive,inactive,inactive,inactive,inactive,inactive,inactive,–,inactive,–,inactive,inactive,–,–,–,–
COP(=S)(OC)Oc1ccc(S(N)(=O)=O)cc1,inactive,inactive,–,inactive,inactive,inactive,inactive,inactive,inactive,inactive,inactive,inactive,–,inactive,inactive,inactive,inactive,–,inactive,inactive
C#C[C@]1(O)C=C[C@H]2[C@@H]3CCC4=CC(=O)CC[C@@H]4[C@H]3CC[C@@]21CC,inactive,inactive,inactive,inactive,inactive,inactive,inactive,inactive,15 µM (active),–,inactive,–,0.133 µM (active),inactive,inactive,inactive,inactive,3.35 µM (active),inactive,inactive
CC(Cl)(Cl)[N+](=O)[O-],inactive,inactive,inactive,inactive,inactive,inactive,inactive,inactive,inactive,inactive,inactive,inactive,inactive,inactive,inactive,–,inactive,inactive,–,–
COc1cc(OC)nc(Oc2cccc(Oc3nc(OC)cc(OC)n3)c2C(=O)O)n1,inactive,inactive,inactive,inactive,inactive,inactive,inactive,inactive,–,inactive,inactive,inactive,inactive,inactive,–,–,–,–,–,inactive
